The values that follow come from PubChem BioAssay (NCI).

This is part of a sample that, as a whole, favours compounds with a hit. Of some 83,000 tested, about 20% had one in any assay.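 Step 1: grow cells in 96-well plates. Step 2: add test compound at a single concentration. Step 3: incubate 48 h. Step 4: record percent growth.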 A number with no mark means an inactive call. Calls of active or inactive are those of the source. Rule for the calls: active = growth percent below 10; inactive = the rest.

Holding throughout (assay): NCI-60 one-dose screen, 48 h (100 = growth as untreated, 0 = no growth, -100 = all killed)
Conditions in all cases: 10 µM unless noted

The test system of assay [1] is HCT-15 colon.
In assay [2] the test system is HT29 colon.
Assay [3] relates to SNB-75 CNS.
Assay [4] concerns SNB-19 CNS.
For assay [5], the system named is U251 CNS.
Assay [6] has as its system PC-3 prostate.
The test system of assay [7] is SK-MEL-5 melanoma.
The subject of assay [8] is UACC-62 melanoma.
Assay [9] concerns LOX IMVI melanoma.
Assay [10] concerns SK-MEL-28 melanoma.

For `O=[N+]([O-])c1cnc[nH]1`, the growth in [1] is 112%; in [2], 95.1%; in [3] it was 93.1%; in [4], 104%; in assay [5], 99.6%; in [6] it was 96.5%. In addition, the growth is 106% in assay [7], 96.3% in assay [8], 97.8% in [9] and 114% in [10].
Regarding `O=C1NC(=O)C(=Cc2cccn2CCCCCn2c3ccccc3c(=O)c3ccccc32)C(=O)N1`, the growth in assay [1] is 92.8%; in assay [2], 103%; in [3], 101%; in assay [4] it was 101%; in [5], 96.8%; in assay [6] it was 91%. Moreover, the growth is 98.6% in [7], 90.7% in assay [8], 95.3% in assay [9] and 111% in [10].
On to `COC(=O)[C@@H](C)C[C@H](Cc1ccccc1)NC(=O)c1csc([C@@H](C[C@H](C(C)C)N(C)C(=O)[C@@H](NC(=O)[C@H]2CCCCN2C)c2ccc(F)cc2)OC(C)=O)n1`, for which the growth in assay [1] was 15.5%; in assay [2], 6.87% (active); in [3], 30.7%; in assay [4], 74.8%; in assay [5] it was 4.87% (active); in assay [6], 15.8%. Moreover, the growth in assay [7] was -46.3% (active); in assay [8], 40%; in [9], 7.62% (active); in [10] it was 49.6%.
On to `NC1CC2CCCCC2CC1(O)c1ccccc1` (stereo not given), for which the growth was 102% in assay [1]; 102% in assay [2]; 80.9% in [3]; 103% in assay [4]; 96.4% in [5]; 92.8% in [6]. For the same compound, the growth in [7] was 102%; in assay [8], 105%; in [9], 91.9%; in assay [10] it was 111%.
With `ClC1=C(Cl)C(Cl)(C2(Cl)C(Cl)=C(Cl)C(Cl)=C2Cl)C(Cl)=C1Cl`, the growth in assay [1] is -41.9% (active); in assay [2] it was -64.2% (active); in assay [3], 62%; in [4], 10.5%; in assay [5] it was -11.3% (active); in [6] it was -8.81% (active). In addition, the growth was -21.8% (active) in assay [7], -18.6% (active) in assay [8], -85.5% (active) in [9] and -18.1% (active) in assay [10].
`CCCOC(=O)N[C@H]1CCc2c(Br)c(OC)c(OC)c(OC)c2-c2ccc(SC)c(=O)cc21`: the growth was 7.9% (active) in [1]; 12.2% in assay [2]; 19.6% in [3]; 23.1% in assay [4]; 17.6% in assay [5]; 21.1% in assay [6]. In addition, the growth in [7] is -29.9% (active); in [8], 17.8%; in assay [9], 8.1% (active); in assay [10], 64.7%.
As to `C=CC1=C[C@@H]2[C@@H]3O[C@]4(CC[C@H](O4)[C@@H](C)C[C@@H](O)C3=O)C[C@H](O)C3=NCC[C@@]32CC1`, the growth in [1] was -13.9% (active); in [2], -13.6% (active); in assay [3] it was -95.8% (active); in [4], -16.2% (active); in assay [5] it was -7% (active); in assay [6], -20.1% (active). Moreover, the growth in assay [7] was -90.2% (active); in assay [8] it was -68.3% (active); in [9] it was -59.9% (active); in [10], -59.8% (active).
In the case of `Cc1cc(-c2nc3cc(F)ccc3[se]2)cc(F)c1N`, the growth in assay [1] is 38.2%; in assay [2], 62.5%; in assay [3], 91.9%; in assay [4] it was 97.2%; in [5], 98.7%; in assay [6] it was 72.7%. In addition, the growth in assay [7] was 81%; in [8], 85.7%; in assay [9] it was 90%; in assay [10] it was 121%.
Consider `N#CC1(C#N)C(c2ccc(N(CCCl)CCCl)cc2)OC23CCCCC2C1(C#N)C(=N)O3` (stereo not given), for which the growth was 90.6% in assay [1]; 106% in assay [2]; 63.3% in [3]; 84.4% in assay [4]; 75.8% in assay [5]; 74.8% in assay [6]. Also, the growth is 83.3% in assay [7], 53.2% in [8], 68.6% in assay [9] and 111% in assay [10].
`O=NNc1ccccn1`: the growth in [1] is 40.2%; in assay [2] it was 34.3%; in assay [3], 95.5%; in [4], 101%; in assay [5], 80.1%; in assay [6], 82.9%. Besides, the growth in assay [7] was 99.3%; in assay [8], 85.9%; in assay [9] it was 71.1%; in assay [10], 100%.
Regarding `CC(=O)O[C@H](C[C@H](C(C)C)N(C)C(=O)[C@@H](NC(=O)[C@H]1CCCCN1C)C(C)(C)C)c1nc(C(=O)N[C@@H](Cc2ccccc2)C[C@H](C)C(=O)O)cs1`, the growth in assay [1] is 5.59% (active); in assay [2], 1.32% (active); in assay [3], 17%; in assay [4] it was 23.4%; in assay [5], 11.1%; in [6], 25.1%. Moreover, the growth in assay [7] was -50.6% (active); in [8], 26.2%; in assay [9], 14.3%; in assay [10], 52.6%.
Take `COC(=O)C12CC(NC(=O)c3csc([C@@H](C[C@H](C(C)C)N(C)C(=O)[C@@H](NC(=O)[C@H]4CCCCN4C)C4CC4)OC(C)=O)n3)(C1)C2`: the growth in assay [1] was 14.1%; in assay [2], -8.13% (active); in assay [3] it was 43.4%; in assay [4], 39.6%; in assay [5], 11.8%; in assay [6] it was 23.4%. Moreover, the growth in assay [7] was -22.5% (active); in assay [8], 58.6%; in assay [9], 15.7%; in [10], 60.1%.
Take `C=C1C[C@](OC)([C@H](O)C(=O)N[C@@H](OC)[C@@H]2C[C@@H](O)C(C)(C)[C@@H](C[C@@H](COC)OC)O2)O[C@H](C)[C@@H]1C`: the growth in [1] was -51.3% (active); in [2] it was -68.7% (active); in assay [3] it was -100% (active); in assay [4] it was -10.7% (active); in assay [5] it was -61.9% (active); in assay [6] it was -25.5% (active). The growth in assay [7] was -100% (active); in [8], -92.5% (active); in [9] it was -81.8% (active); in [10], -100% (active).
Turning to `COc1ccc(N(CC(=O)NCCC[Te]c2ccccc2)C(=O)CCSC2=C(C)C(=O)c3ccccc3C2=O)cc1`, the growth was -15.7% (active) in assay [1]; 1.86% (active) in assay [2]; 13.2% in assay [3]; -12.4% (active) in [4]; -42.7% (active) in [5]; 0.627% (active) in assay [6]. Further, the growth is -96.7% (active) in assay [7], -25.4% (active) in assay [8], -50.1% (active) in assay [9] and -18.1% (active) in assay [10].
Consider `C/C(=C\c1cc(C(F)(F)F)nn1CCNC(=O)OC(C)(C)C)[C@@H]1C[C@@H]2O[C@]2(C)CCC[C@H](C)[C@H](O)[C@@H](C)C(=O)C(C)(C)[C@@H](O)CC(=O)O1`, for which the growth in assay [1] was 39.5%; in [2] it was 23.6%; in [3] it was 37.2%; in [4], 65.4%; in [5] it was 61.4%; in assay [6], 32%. The growth in [7] is 38.8%; in assay [8], 40.7%; in assay [9], 55.9%; in assay [10], 79.2%.
Regarding `C[CH2][Sn]([Cl])([Cl])[CH2]C.Oc1ccccc1C=NCCN=Cc1ccccc1O`, the growth in assay [1] is 104%; in assay [2], 108%; in assay [3] it was 121%; in [4] it was 106%; in assay [5], 93.5%; in assay [6] it was 89.8%. The growth in assay [7] was 99.5%; in assay [8] it was 93.8%; in assay [9], 72.2%; in [10], 124%.
As for `COc1cc2ncnc(Nc3ccc(F)c(Cl)c3)c2cc1OCC(=O)N1CCN(C)CC1`, the growth is 93.4% in assay [1]; 90.6% in [2]; 92.2% in assay [3]; 79.6% in assay [4]; 101% in [5]; 86% in assay [6]. In addition, the growth was 97.5% in assay [7], 98.1% in [8], 91.5% in assay [9] and 102% in assay [10].
As to `Cc1cc(N(CCCl)CCCl)ccc1C=Nc1ccccc1-c1ccccc1`, the growth in [1] was 79.4%; in assay [2], 89.3%; in assay [3], 66.1%; in assay [4], 77.9%; in assay [5] it was 63.3%; in [6] it was 85.5%. Further, the growth in assay [7] was 85.7%; in [8], 6.46% (active); in [9], 66.3%; in assay [10], 95.2%.
For the compound `O=C(c1cccc(O)c1O)c1cn(Cc2ccc(F)cc2)c2cccc(O)c12`, the growth in assay [1] is 27.8%; in assay [2], 94.5%; in [3], 55.3%; in assay [4], 37.3%; in [5] it was 31%; in assay [6] it was 39.2%. The growth in assay [7] was 25.4%; in assay [8], 9.18% (active); in assay [9], 29.3%; in [10], 39.2%.
`N#C[Se]Cc1cc(-c2ccccc2)n(-c2ccc(S(N)(=O)=O)cc2)n1`: the growth was 4.73% (active) in [1]; -27% (active) in [2]; -38.3% (active) in [3]; -100% (active) in [4]; -61.2% (active) in assay [5]; -13.1% (active) in [6]. Besides, the growth is -76.6% (active) in [7], -9.79% (active) in [8], -69.4% (active) in [9] and -58.8% (active) in assay [10].
Consider `CC[C@H](C)[C@H](NC(=O)[C@H]1CCCCN1C)C(=O)N(C)[C@H](C[C@@H](OC(C)=O)c1nc(C(=O)NC23CC(C(=O)OC)(C2)C3)cs1)C(C)C`, for which the growth was 6.1% (active) in assay [1]; -9.84% (active) in [2]; 15% in assay [3]; 29% in assay [4]; 6.7% (active) in assay [5]; 23.6% in assay [6]. Besides, the growth in assay [7] was -65.7% (active); in assay [8] it was 44.3%; in assay [9], 4.9% (active); in assay [10], 60.8%.
Turning to `C[C@]12C[C@@H](CO)[C@H](O)C[C@@H]1CC[C@@H]1[C@@H]2CC[C@]2(C)[C@@H](O)CC[C@@H]12`, the growth is 105% in assay [1]; 84% in assay [2]; 107% in [3]; 108% in assay [4]; 96.1% in assay [5]; 95.1% in assay [6]. The growth in assay [7] is 103%; in [8], 106%; in assay [9] it was 93.8%; in assay [10], 105%.
Consider `COc1ccc(/C=C\c2cc(OC)c(OC)c(OC)c2)c(NS(=O)(=O)c2ccc(Cl)cc2)c1O`, for which the growth is 13.4% in [1]; 17.1% in [2]; 18.9% in assay [3]; 53.4% in assay [4]; 12.3% in [5]; 26.1% in assay [6]. Moreover, the growth in assay [7] was -1.82% (active); in assay [8], 40.9%; in [9], 10.7%; in [10] it was 60.3%.
